Test results taken from PubChem BioAssay AID2710 (National Center for Advancing Translational Sciences (NCATS), 2010).
The source made the active and inactive calls.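 The calls were made as follows: active = compounds whose dose response marks them as Clk4 kinase inhibitors with a measurable half-maximal potency; inactive = the rest.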

Each compound was assayed against Dual specificity protein kinase CLK4 (Homo sapiens) (UniProt Q9HAZ1) (assay: Kinase Inhibition Profile Study on Inhibitors of CDC-like Kinase 4). Details: Reaction Biology radiometric kinase assay, 10 uM ATP.
Sequence of Dual specificity protein kinase CLK4 (Homo sapiens) (Q9HAZ1 whole entry, looked up, canonical isoform): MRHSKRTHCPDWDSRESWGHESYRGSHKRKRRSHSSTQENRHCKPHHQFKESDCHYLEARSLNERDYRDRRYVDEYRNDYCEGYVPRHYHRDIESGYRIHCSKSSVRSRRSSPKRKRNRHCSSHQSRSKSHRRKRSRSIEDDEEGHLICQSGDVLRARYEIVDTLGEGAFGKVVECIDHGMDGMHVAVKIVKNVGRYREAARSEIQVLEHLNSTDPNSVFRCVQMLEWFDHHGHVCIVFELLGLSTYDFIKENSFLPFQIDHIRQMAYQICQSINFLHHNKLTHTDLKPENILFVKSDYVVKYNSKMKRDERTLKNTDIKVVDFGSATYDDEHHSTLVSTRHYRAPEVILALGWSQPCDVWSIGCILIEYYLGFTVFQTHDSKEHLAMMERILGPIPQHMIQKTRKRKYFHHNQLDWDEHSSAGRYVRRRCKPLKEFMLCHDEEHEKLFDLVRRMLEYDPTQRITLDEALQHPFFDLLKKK
From the text: NIH Molecular Libraries Probe Production Centers Network [MLPCN] NIH Chemical Genomics Center [NCGC] MLSCN Grant: 1R03MH084827-01 Assay Submitter (PI): Tom Misteli NCGC Assay Overview: Alternative splicing of pre-mRNAs plays a major role in the regulation of eukaryotic gene expression. Alternative splicing is now thought to be one of the primary reasons for the complexity of higher organisms leading to an average of three protein isoforms per gene. Aberrant splicing can lead to a number of diseases and is known to play a role in rare genetic diseases such as progeria syndrome. Hutchinson-Gilford Progeria Syndrome (HGPS) is a pediatric premature aging disease caused by a spontaneous mutation in the lamin A/C (LMNA) gene due to a single point mutation in the lamin A gene effecting 1 in 4 million people. To identify both specific splicing modulators of the lamin A gene as well as general splicing modulators, a cell-based HTS assay was developed using a minigene reporter system (AIDs, 1459 & 1487). […] The Clk family is part of the CMGC group of protein kinases which includes Dyrks and are essential kinases found in all eukaryotes. Clks have been implicated to play a role in the regulation of alternative splicing; while Dyrks, in particular over expression of Dyrk1A, has been linked to diseases as Down syndrome and Alzheimer disease. This AID summarizes the characterization of lead Clk4 inhibitors in a panel of these related kinases: Clk1, 2 & 3, DYRK1/DYRK1A, and DYRK1B. Potency against Clk4 was also confirmed in the panel.
All kinase reactions were performed using 10 uM ATP in the assay. 100% activity was taken from kinase reactions with DMSO alone (the vehicle used for compound stock solutions).

Potency, active:
Cc1nc(CNc2ncnc3ccc(-c4ccoc4)cc23)cs1 340 nM, c1nc(NCC2CCOC2)c2cc(-c3ccc4c(c3)OCO4)ccc2n1 (stereo unspecified) 29 nM, CCOC(=O)c1ccc(-c2ccc3ncnc(NCCc4cnc[nH]4)c3c2)o1 250 nM, CC(C)(C)CNc1ncnc2ccc(-c3ccc4c(c3)OCO4)cc12 70 nM, c1coc(-c2ccc3ncnc(NCc4cccs4)c3c2)c1 1090 nM, COc1cccc(-c2ccc3ncnc(NCc4cccs4)c3c2)c1 1050 nM, CN(Cc1ncc[nH]1)c1ncnc2ccc(-c3ccc4c(c3)OCO4)cc12 120 nM, CCOC(=O)c1ccc(-c2ccc3ncnc(NCc4ccc(C)o4)c3c2)o1 230 nM, Cc1nc(CNc2ncnc3ccc(-c4ccoc4C)cc23)cs1 850 nM, CCOC(=O)c1ccc(-c2ccc3ncnc(NCc4ncc[nH]4)c3c2)o1 790 nM, Cc1occc1-c1ccc2ncnc(NCCc3cnc[nH]3)c2c1 740 nM, Cc1nc(CNc2ncnc3ccc(-c4ccc5c(c4)OCO5)cc23)cs1 40 nM, O=C(O)c1ccc(-c2ccc3ncnc(NCCc4cnc[nH]4)c3c2)o1 940 nM, c1nc(NCCc2cnc[nH]2)c2cc(-c3ccoc3)ccc2n1 840 nM, OCc1ccc(-c2ccc3ncnc(NCCc4cnc[nH]4)c3c2)o1 1290 nM, c1csc(CNc2ncnc3ccc(-c4ccoc4)cc23)c1 249 nM, c1nc(NCC2CCCC2)c2cc(-c3ccc4c(c3)OCO4)ccc2n1 90 nM, CCOC(=O)c1ccc(-c2ccc3ncnc(NCc4csc(C)n4)c3c2)o1 810 nM, Cc1nc(CN(C)c2ncnc3ccc(-c4ccc5c(c4)OCO5)cc23)cs1 11 nM, c1csc(CNc2ncnc3ccc(-c4ccc5c(c4)OCO5)cc23)c1 39 nM, Cc1ccc(CNc2ncnc3ccc(-c4ccoc4C)cc23)o1 490 nM
